High-throughput results from PubChem.
Only some compounds are listed: those with a hit (about 1.6% of all), similar ones and a draw of the others.
KCNQ2 inh = blocks the rat KCNQ2 potassium channel | O88943 | CHO-K1 KCNQ2, FluxOR thallium flux, 20 min; hits give low values | B-score at 10 µM | 310,000 compounds, 1.1% hits;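 active means fluorescence ratio B-score at most minus 3 library SDs, with starting brightness B-score within 2 library SDs, cut at about -5.5 in these data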
Target sequence (O88943 whole entry, looked up): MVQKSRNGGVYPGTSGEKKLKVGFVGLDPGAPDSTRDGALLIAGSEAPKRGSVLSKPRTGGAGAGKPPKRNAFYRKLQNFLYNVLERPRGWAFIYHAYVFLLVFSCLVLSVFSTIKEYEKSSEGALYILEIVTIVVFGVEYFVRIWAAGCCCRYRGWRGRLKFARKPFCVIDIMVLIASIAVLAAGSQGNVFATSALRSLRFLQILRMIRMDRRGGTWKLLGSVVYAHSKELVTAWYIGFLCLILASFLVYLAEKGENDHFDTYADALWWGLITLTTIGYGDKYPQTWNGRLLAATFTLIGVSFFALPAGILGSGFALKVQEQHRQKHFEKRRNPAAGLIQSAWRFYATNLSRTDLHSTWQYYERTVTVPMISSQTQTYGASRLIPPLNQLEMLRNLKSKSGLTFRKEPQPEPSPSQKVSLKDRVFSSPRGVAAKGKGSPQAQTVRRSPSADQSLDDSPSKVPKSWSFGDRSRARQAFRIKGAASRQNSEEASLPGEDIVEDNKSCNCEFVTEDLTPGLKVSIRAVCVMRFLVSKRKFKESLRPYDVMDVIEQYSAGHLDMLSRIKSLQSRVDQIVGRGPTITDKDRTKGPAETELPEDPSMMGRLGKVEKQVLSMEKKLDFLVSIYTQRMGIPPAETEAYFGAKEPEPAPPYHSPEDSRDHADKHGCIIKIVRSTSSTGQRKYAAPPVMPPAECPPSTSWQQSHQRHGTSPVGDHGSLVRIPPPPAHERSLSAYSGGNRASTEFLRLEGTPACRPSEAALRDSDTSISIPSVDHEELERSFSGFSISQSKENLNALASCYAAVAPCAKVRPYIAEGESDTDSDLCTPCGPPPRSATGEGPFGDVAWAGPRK
KCNQ2 enhance = potentiators of rat KCNQ2 potassium channel | O88943 | CHO-K1 KCNQ2, FluxOR thallium flux fluorescence; hits give high values | B-score at 10 µM | 310,000 compounds, 0.54% hits | AID 2239;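 active means fluorescence ratio B-score at least 3 SD of library B-scores, with initial fluorescence B-score within 3 of them, cut at about 5.3 in these data; same plate scores as AID 2156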;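 further: B-score of peak minus minimum over baseline fluorescence ratio after K+ and Tl+ stimulus; positive B-score means potentiation of KCNQ2 with more thallium influx and brighter signal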
* marks the source's active call; other numbers are inactive results.

Screening Cc1cccc(N2CCN(C(=O)c3ccc(-n4cncn4)c([N+](=O)[O-])c3)CC2)c1C returned KCNQ2 inh inactive.
COc1ccc(NC(=O)CSCC(=O)NC2(C)CCS(=O)(=O)C2)cc1 (stereo unspecified) was read as KCNQ2 inh inactive.
For COc1ccc(CCN(C)S(=O)(=O)c2ccc(Cl)nc2)cc1OC the results were KCNQ2 inh inactive and KCNQ2 enhance 0.6.
`Cc1cc(C)nc(SC2c3cccc4cccc(c34)C2NS(=O)(=O)c2ccccc2)n1` (stereo unspecified) gave KCNQ2 inh -5.7* and KCNQ2 enhance -5.7.
Cc1ccc(S(=O)(=O)Nc2cc(Cl)c(O)cc2C)cc1 was read as KCNQ2 inh inactive.
Screening CCC(C)Sc1cc(-c2nc3ccccn3c2NC2CCCCC2)ccc1OC (stereo unspecified) returned KCNQ2 inh inactive and KCNQ2 enhance 0.01.
Screening CCOc1ccc(N2CC(C(=O)NC3=NCCS3)CC2=O)cc1 (stereo unspecified) returned KCNQ2 inh inactive.
`Cc1ccccc1SC1CCN(Cc2nc(C3CC3)no2)CC1` gave KCNQ2 inh inactive.
`NS(=O)(=O)c1ccc(NCc2cc(Cl)ccc2OCc2ccc(F)cc2)cc1` gave KCNQ2 inh inactive and KCNQ2 enhance 7.7*.
CC1=C(C(=O)Nc2ccccc2)C(c2ccco2)C(C#N)=C(SCc2ccccc2)N1 (stereo unspecified) was read as KCNQ2 inh -6.5* and KCNQ2 enhance -6.5.
`Oc1ccc(Br)cc1-c1ccn[nH]1` gave KCNQ2 inh inactive and KCNQ2 enhance 12*.
For Cc1ccc(SCc2nc(N)nc(Nc3ccccc3C)n2)cc1C the results were KCNQ2 inh inactive and KCNQ2 enhance 6.7*.
`CCOC(=O)CSc1nnc(CNc2cccc(Cl)c2)n1-c1ccccc1` gave KCNQ2 inh -6.4* and KCNQ2 enhance -6.4.
For Cc1nc(NC(=O)CSc2nnc(-c3ccc4c(c3)OCO4)o2)c(Cl)cc1Cl the results were KCNQ2 inh inactive and KCNQ2 enhance 18*.
`CC(C)NC(=O)CN1CCN(Cc2nc(C(c3ccccc3)c3ccccc3)no2)CC1` gave KCNQ2 inh inactive.
For CC(NC(=O)C1CCCC1)c1ccc2c(c1)OCCO2 (stereo unspecified) the results were KCNQ2 inh inactive and KCNQ2 enhance 1.8.
Cc1cc(Cl)c(OCCCNCc2ccccc2)c(Br)c1 was read as KCNQ2 inh inactive.
For O=c1c2cc(-c3ccccc3)sc2ncn1/N=C/c1ccco1 the results were KCNQ2 inh -5.9* and KCNQ2 enhance -5.9.
COc1ccc(NC(=O)CC2CCCC2)cc1OC was read as KCNQ2 inh inactive.
`O=C(Nc1ccccc1Cl)O/N=C/c1ccncc1` gave KCNQ2 inh inactive.
For C/C=C/C(=O)OCC(=O)Nc1cc(-c2cc(C)c(C)cc2C)nn1-c1ccccc1 the results were KCNQ2 inh inactive.
`FC(F)(F)c1cc(C(F)(F)F)c2ccc(N3CCN(c4ccc(Cl)cc4)CC3)nc2n1` gave KCNQ2 inh inactive and KCNQ2 enhance 1.8.
For Cc1cc(/C=C2\SC(=S)NC2=O)cc(C)c1O the results were KCNQ2 inh inactive and KCNQ2 enhance 0.89.
For CCCC[C@@H]1C[C@H]1[C@@H](NC(=O)c1cccs1)c1ccc(Cl)cc1 the results were KCNQ2 inh -8* and KCNQ2 enhance -8.
Screening Cn1c(=NC(=O)CCS(=O)(=O)c2ccccc2)sc2cc(F)ccc21 returned KCNQ2 inh inactive.
O=C(OCC(=O)N1CCN(C(=O)c2ccco2)CC1)c1cc(-c2cccc(Br)c2)nc2ccccc12 was read as KCNQ2 inh -7* and KCNQ2 enhance -7.
O=C(CCN1CCc2ccccc2CC1)c1ccc2c(c1)OCCO2 was read as KCNQ2 inh -5.8* and KCNQ2 enhance -5.8.
Screening Cc1cc(C)n(-c2nc3ccccc3c(=O)n2OCc2ccc(F)cc2)n1 returned KCNQ2 inh inactive.
COc1ccc(C2CC(C)(c3ccc(OC)cc3OC)Nc3ccccc3N2)c(OC)c1 (stereo unspecified) was read as KCNQ2 inh -6.4* and KCNQ2 enhance -6.4.
For CCOc1ccc(NC(=S)N2CCN(S(=O)(=O)c3ccc(OC)cc3)CC2)cc1 the results were KCNQ2 inh inactive and KCNQ2 enhance 0.46.
Cc1cc(NC(=O)CCCn2ccc([N+](=O)[O-])n2)n(Cc2ccc(F)cc2)n1 was read as KCNQ2 inh inactive and KCNQ2 enhance 1.
Cc1ccc(S(=O)(=O)NC(=O)COc2cc(C)ccc2C(C)C)cc1 was read as KCNQ2 inh inactive and KCNQ2 enhance 0.2.
`CCN(CC)CCCn1c(=S)[nH]c2ncccc2c1=O` gave KCNQ2 inh inactive and KCNQ2 enhance 1.4.
CN(CCCS(=O)(=O)[O-])c1ccc(/C=C/c2ccc3ccccc3[n+]2C)cc1 was read as KCNQ2 inh inactive.
Screening COc1ccccc1C(=O)COC(=O)CNS(=O)(=O)c1ccc(C)c(C)c1 returned KCNQ2 inh inactive.
`Cc1cc(Cl)c(S(=O)(=O)NC2CCCC2)cc1OCC(=O)NC1CCCCC1` gave KCNQ2 inh inactive and KCNQ2 enhance 0.41.
CCNC(=O)c1ccccc1SCc1ccccc1 was read as KCNQ2 inh -7.4* and KCNQ2 enhance -7.4.
`COc1ccc(-c2cc(C(=O)NCC(c3ccccc3)N(C)C)c3ccccc3n2)cc1OC` (stereo unspecified) gave KCNQ2 inh inactive.
CCn1nnnc1SCC(=O)N1CCCCC1 was read as KCNQ2 inh inactive and KCNQ2 enhance 2.1.
For COC(=O)CSc1nnc(CNc2ccc(Cl)cc2)n1-c1ccccc1 the results were KCNQ2 inh -5.8* and KCNQ2 enhance -5.8.
Screening N#Cc1c(NCCN)nc(-c2ccco2)c2c1CCCC2 returned KCNQ2 inh inactive.
CCOC(=O)C(C)CC(C)C(=O)N1CCOCCOCCN(C(=O)C(C)CC(C)C(=O)OCC)CCOCC1 (stereo unspecified) was read as KCNQ2 inh inactive and KCNQ2 enhance 0.55.
`Cc1ccc(C)c(NS(=O)(=O)c2cc(C(=O)Nc3ccccc3-c3ccccc3)ccc2C)c1` gave KCNQ2 inh -6.2* and KCNQ2 enhance -6.2.
Cc1nc(C(=O)Nc2cccc(Cl)c2)nn1-c1cc(OC(C)C)c(Cl)cc1Cl was read as KCNQ2 inh inactive.
Screening COc1ccc(Oc2cnc3ccccc3n2)cc1 returned KCNQ2 inh -6* and KCNQ2 enhance -6.
O=C1C=C(c2cc3ccccc3s2)CCC1 was read as KCNQ2 inh inactive.
Screening COc1ccc(OC)c(N(CC(N)=O)S(=O)(=O)c2ccc(OC)c(OC)c2)c1 returned KCNQ2 inh inactive and KCNQ2 enhance 1.5.
`CCn1nnc2sc3c(c2c1=O)CCC(C)C3` (stereo unspecified) gave KCNQ2 inh inactive.
For O=C(CSc1nc(N2CCCCC2)nc(N2CCCCC2)n1)N1CCN(c2ccccc2)CC1 the results were KCNQ2 inh inactive and KCNQ2 enhance 19*.
`Cn1c(=O)c2c(nc(SCCN3CCOCC3)n2C)n(C)c1=O` gave KCNQ2 inh inactive.
Screening COc1ccc(-c2cc(C(=O)N3CCCCCC3)c3ccccc3n2)c(OC)c1 returned KCNQ2 inh inactive.
